Measurements from the supplement of paper PMC11865577.
Where a name gives a salt, the structure may show the parent alone.

Tested on: SARS-CoV-2 low-rank motif (SARS-low)
Assay: normalised indicator fluorescence (fraction of RNA + indicator signal without compound); higher = less displacement of indicator (weaker competition)
Details: compound concentration: 5 uM; 30 min; indicator: TO-PRO-1 0.1 uM; RNA concentration: 0.1 uM
Procedure, shortened: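 For the displacement screen, RNA and a TO-PRO-1 or TO-PRO-3 indicator were held in 20 mM phosphate pH 7.0 with 20 mM NaCl and 80 mM KCl in 96-well plates. After adding 0.25 μL of each 1 mM DMSO stock (about 5 uM final) and waiting 30 min, fluorescence was measured on an Infinite 200 PRO with excitation at 485 or 620 nm. Each value is the mean of two independent experiments, expressed as blank-subtracted indicator fluorescence relative to the no-compound RNA-plus-indicator signal.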

Question: How did the normalised indicator fluorescence turn out when `O=c1cc(-c2ccccc2)oc2cc(O)c(O)c(O)c12` [Baicalein] was run?
Answer: The normalised indicator fluorescence was 0.791.

Question: Which normalised indicator fluorescence does the source give for `C1CCN2C[C@@H]3C[C@@H](CN4CCCC[C@@H]34)[C@H]2C1` [(-)-Sparteine sulfate pentahydrate] here?
Answer: Its normalised indicator fluorescence is 1.05.

Question: `CN1CCN(c2ccc(C(=O)Nc3n[nH]c4ccc(Cc5cc(F)cc(F)c5)cc34)c(NC3CCOCC3)c2)CC1` [Entrectinib] was tested. Which normalised indicator fluorescence did it give?
Answer: The normalised indicator fluorescence was 1.16.

Question: `COc1ccc(-c2coc3cc(O)ccc3c2=O)cc1O` [Calycosin] was tested. Which normalised indicator fluorescence did it give?
Answer: The normalised indicator fluorescence was 1.4.

Question: For `CC(C)c1cc(-c2n[nH]c(=O)n2-c2ccc3c(ccn3C)c2)c(O)cc1O` [Ganetespib], which normalised indicator fluorescence is on record?
Answer: Its normalised indicator fluorescence is 1.26.

Question: How did the normalised indicator fluorescence turn out when `O=c1ccc2ccc(O)cc2o1` [7-Hydroxycoumarin] was run?
Answer: Its normalised indicator fluorescence is 1.25.

Question: `COC(=O)C1=CC[C@@]23CC[C@@H]([C@@](C)(/C=C/C=C(\C)C(=O)O)OC2=O)[C@@]3(OC(C)=O)CC1` [Pseudolaric Acid B] was tested. Which normalised indicator fluorescence did it give?
Answer: The normalised indicator fluorescence was 0.981.

Question: For `O=C(O)/C=C/c1ccc(Cn2ccnc2)cc1` [Ozagrel hydrochloride], which normalised indicator fluorescence is on record?
Answer: Its normalised indicator fluorescence is 1.1.

Question: Which normalised indicator fluorescence does the source give for `CN(NC(=O)CC(=O)NN(C)C(=S)c1ccccc1)C(=S)c1ccccc1` [Elesclomol] here?
Answer: The normalised indicator fluorescence was 1.17.

Question: Which normalised indicator fluorescence does the source give for `CC(=O)CCCCn1c(=O)c2c(ncn2C)n(C)c1=O` [Pentoxifylline] here?
Answer: Its normalised indicator fluorescence is 1.23.

Question: How did the normalised indicator fluorescence turn out when `O=C(O)C(O)Cc1ccc(O)c(O)c1` (stereo not drawn) [Sodium Danshensu] was run?
Answer: Its normalised indicator fluorescence is 0.934.

Question: Which normalised indicator fluorescence does the source give for `CN1CCN(c2nc(C3=C(c4c[nH]c5ccccc45)C(=O)NC3=O)c3ccccc3n2)CC1` [Sotrastaurin] here?
Answer: The normalised indicator fluorescence was 1.4.

Question: For `CCCC(C(=O)OCCN(CC)CC)(c1ccccc1)c1ccccc1` [Proadifen hydrochloride], which normalised indicator fluorescence is on record?
Answer: The normalised indicator fluorescence was 1.28.

Question: With `N=C(NCCCCCCNC(=N)NC(=N)Nc1ccc(Cl)cc1)NC(=N)Nc1ccc(Cl)cc1` [Chlorhexidine hydrochloride] as the compound, how does the normalised indicator fluorescence read?
Answer: The normalised indicator fluorescence was 1.01.

Question: Which normalised indicator fluorescence does the source give for `N=C(NCCCCCCNC(=N)NC(=N)Nc1ccc(Cl)cc1)NC(=N)Nc1ccc(Cl)cc1` [Chlorhexidine] here?
Answer: Its normalised indicator fluorescence is 1.11.

Question: `COc1ccc2c(c[n+](C)c3c4cc5c(cc4ccc23)OCO5)c1OC` [Chelerythrine chloride] was tested. Which normalised indicator fluorescence did it give?
Answer: Its normalised indicator fluorescence is 1.46.

Question: With `C[S+]([O-])c1ccc(-c2nc(-c3ccc(F)cc3)c(-c3ccncc3)[nH]2)cc1` (stereo not drawn) as the compound, how does the normalised indicator fluorescence read?
Answer: Its normalised indicator fluorescence is 1.04.

Question: With `CC1=CC(=O)c2c(O)cccc2C1=O` [Plumbagin] as the compound, how does the normalised indicator fluorescence read?
Answer: The normalised indicator fluorescence was 1.22.

Question: `CCc1cc(C(N)=S)ccn1` [Ethinamide] was tested. Which normalised indicator fluorescence did it give?
Answer: Its normalised indicator fluorescence is 1.15.

Question: `O=C(Nc1nc2ccc(NC(=O)C34CC5CC(CC(C5)C3)C4)cc2s1)c1ccccc1` was tested. Which normalised indicator fluorescence did it give?
Answer: Its normalised indicator fluorescence is 1.49.

Question: For `O=c1c(O)c(-c2cc(O)c(O)c(O)c2)oc2cc(O)cc(O)c12` [Myricetin], which normalised indicator fluorescence is on record?
Answer: The normalised indicator fluorescence was 0.808.

Question: For `COc1nccnc1NS(=O)(=O)c1ccc(NC(=O)/C=C/c2ccc([N+](=O)[O-])s2)cc1` [Necrosulfonamide], which normalised indicator fluorescence is on record?
Answer: The normalised indicator fluorescence was 1.16.

Question: With `Cc1cccc(CC(=O)N2CCc3c2ccc(-c2cn(C)c4ncnc(N)c24)c3F)n1` as the compound, how does the normalised indicator fluorescence read?
Answer: Its normalised indicator fluorescence is 1.06.
